# Assay results from article PMC4336329 (PLoS ONE, 2015).
# Among all 310,000 compounds or so, about 14,000 (4.5%) showed an effect of 50% or more. The effect is printed as a negative number. The entries come from a sample that favours strong results as a whole.
# Molecular target: human ether-à-go-go-related gene (hERG) potassium channel (human, UniProt Q12809)
# Assay: primary screen, population patch clamp on CHO cells stably expressing hERG; higher = less effect of the substance
# 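Note: peak tail current of the secondary pulse compared with the same well before compound.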
# Chain of human ether-à-go-go-related gene (hERG) potassium channel (Q12809 whole entry, looked up): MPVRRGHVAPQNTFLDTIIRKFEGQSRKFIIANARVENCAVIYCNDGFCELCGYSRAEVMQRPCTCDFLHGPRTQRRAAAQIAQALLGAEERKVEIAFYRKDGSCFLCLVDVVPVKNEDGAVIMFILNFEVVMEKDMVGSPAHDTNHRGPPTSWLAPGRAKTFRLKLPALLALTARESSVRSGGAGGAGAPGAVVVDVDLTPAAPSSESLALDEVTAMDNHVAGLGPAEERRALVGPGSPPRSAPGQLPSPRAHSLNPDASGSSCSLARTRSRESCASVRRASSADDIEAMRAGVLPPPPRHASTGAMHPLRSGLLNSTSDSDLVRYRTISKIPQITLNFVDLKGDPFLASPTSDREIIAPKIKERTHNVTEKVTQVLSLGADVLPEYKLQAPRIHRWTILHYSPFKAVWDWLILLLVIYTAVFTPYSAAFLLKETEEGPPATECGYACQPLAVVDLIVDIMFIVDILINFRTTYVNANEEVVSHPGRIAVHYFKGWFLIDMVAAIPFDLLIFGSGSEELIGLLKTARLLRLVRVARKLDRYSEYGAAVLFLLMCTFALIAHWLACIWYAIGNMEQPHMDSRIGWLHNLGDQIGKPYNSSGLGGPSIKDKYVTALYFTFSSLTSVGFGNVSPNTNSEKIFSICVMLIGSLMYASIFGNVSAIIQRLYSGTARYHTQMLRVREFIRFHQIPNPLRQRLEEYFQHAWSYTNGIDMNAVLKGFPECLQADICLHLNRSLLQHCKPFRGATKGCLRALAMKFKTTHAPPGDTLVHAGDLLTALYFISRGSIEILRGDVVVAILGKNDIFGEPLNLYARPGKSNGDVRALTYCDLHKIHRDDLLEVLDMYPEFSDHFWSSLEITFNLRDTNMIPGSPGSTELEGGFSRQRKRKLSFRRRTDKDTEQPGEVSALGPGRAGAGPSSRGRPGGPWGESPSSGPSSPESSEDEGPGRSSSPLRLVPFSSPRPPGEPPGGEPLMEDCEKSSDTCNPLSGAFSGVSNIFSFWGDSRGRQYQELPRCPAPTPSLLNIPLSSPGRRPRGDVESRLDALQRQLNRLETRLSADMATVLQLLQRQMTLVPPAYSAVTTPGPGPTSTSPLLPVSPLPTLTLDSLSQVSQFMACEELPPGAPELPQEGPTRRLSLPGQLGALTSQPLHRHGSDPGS
row,SMILES,"hERG current change (%, negative = inhibition) at 10uM [%]"
1,COc1ccc(/C=N\Nc2ncc(F)c(N3CCOCC3)n2)cc1OC,-31.1
2,N#C/C(=C/c1ccncc1)c1nc2ccccc2s1,2.23
3,COc1ccc(Br)cc1CNc1ccc(S(N)(=O)=O)cc1,-14.1
4,CCC1CCCCN1CCCNC(=O)C1CCN(c2nnc(-n3cccc3)s2)CC1 (stereo not drawn),-18.7
5,Nc1c(C(=O)NCc2ccccc2)c2nc3ccccc3nc2n1-c1ccc2c(c1)OCO2,5.58
6,O=C(O)C1CC=CCC1C(=O)Nc1ccc(Oc2ccc(Cl)cc2)cc1 (stereo not drawn),7.55
7,O=C(NCc1nc2ccccc2[nH]1)C1=C[C@@H](c2csc3ccccc23)C[C@@H](OCCCCO)O1,-29.6
8,S=C(NCc1ccco1)Nc1ccccc1Cl,-52
9,COCCN(CC1CCCN(C2Cc3ccccc3C2)C1)C(=O)c1cccs1 (stereo not drawn),-68.5
10,CCN1CCN(CC(=O)Nc2nc3ccc(C)cc3s2)CC1,-34.5
11,OC1(c2ccc(Cl)cc2)CCN(Cc2cn[nH]c2-c2ccccc2)CC1,-77.7
12,Fc1ccc(CN2CCCN(Cc3nc(-c4ccc5c(c4)OCO5)no3)CC2)cc1,-62.2
13,O=C(COc1ccccc1)N1CCN(c2ncnc3c2cnn3-c2ccccc2)CC1,-73.6
14,COCC(=O)NC1CC2CCCC(C1)N2Cc1ccccc1 (stereo not drawn),-4.63
15,O=C1CC(c2ccccc2)CC(O)=C1C=NCCCN1CCOCC1 (stereo not drawn),-9.92
16,COc1ccc(OCc2cc(C(=O)NCC(C)(C)N3CCOCC3)no2)c(Cl)c1,-31.8
17,COc1ccc(CNC(=O)C2(CC3CC(c4ccccc4)=NO3)CCN(C(=O)OC(C)(C)C)CC2)cc1 (stereo not drawn),-30.5
18,COc1ccc(N2CCN(C3CCCN(Cc4ccc(F)cc4)C3)CC2)cc1 (stereo not drawn),-32.8
19,COC(=O)C(C(C)C)N1CCc2c(C)nc3c(C#N)cnn3c21 (stereo not drawn),13.9

row,SMILES,"hERG current change (%, negative = inhibition) at 10uM [%]"
1,CN1CCN(CC(=O)Nc2c(C#N)cnn2-c2ccccc2)CC1,12.1
2,Cc1ccc2nc3c(cc(C#N)c(=O)n3-c3nccs3)c(=O)n2c1,2.51
3,Cc1cccc(OCCn2c(NC(=O)c3ccco3)nc3ccccc32)c1,12.5
4,Brc1ccc(C2Nc3cccc4cccc(c34)N2)s1,7.9
5,Cc1ccccc1-c1nc(CS(=O)CC(=O)NCCN2CCOCC2)c(C)o1 (stereo not drawn),3.48
6,Cc1cc(C)nc(NC(N)=NCCc2c[nH]c3ccccc23)n1,11.6
7,Cn1c(=O)c2c(nc(CN3CCN(c4ccccc4)CC3)n2CCN2CCOCC2)n(C)c1=O,-21.7
8,CCc1ccc(C(=O)NC(CC(C)C)C(=O)O)cc1 (stereo not drawn),-2.4
9,Cc1[nH]n(-c2ccc([N+](=O)[O-])cc2)c(=O)c1C=NCCN1CCN(C(=O)c2ccccc2)CC1,-71.6
10,CCN(CC)c1ncnc2sc(C(=O)N3CCN(c4ccc(OC)cc4)CC3)c(C)c12,-41.5
11,CCC(=O)N1CCc2cc(S(=O)(=O)CCC(=O)NCCc3ccc(OC)c(OC)c3)ccc21,-0.229
12,COc1cccc(-n2ccnc2SCC(=O)Nc2cc(C)on2)c1,14.1
13,CCN1C(=O)C(=O)N(Cc2ccc(OC)c(F)c2)C1=O,15.1
14,Cc1nc(NS(=O)(=O)c2ccccc2)sc1C(=O)N/N=C/c1ccccc1,-2
15,COc1ccc(S(=O)(=O)Cc2ccc(C(=O)O)o2)cc1,21.8
16,Cc1ccc(CN2CCN(Cc3ccc(C)s3)CC2CCO)cc1 (stereo not drawn),-73.3
17,CN(CC(=O)Nc1cccc(F)c1)CC(=O)Nc1cccc([N+](=O)[O-])c1,-39.7
18,O=[N+]([O-])c1ccc(Sc2cc[n+]([O-])c3ccccc23)c([N+](=O)[O-])c1,-65.3
19,Cc1ccc2nc(N3CCN(C)CC3)c(C#N)cc2c1,-42.3

row,SMILES,"hERG current change (%, negative = inhibition) at 10uM [%]"
1,CCN(CC)c1ccc(C(=O)N2CCN(Cc3ccccc3)CC2)cc1,-37.8
2,O=C(/C=C/c1ccc(Br)cc1)NCCCn1ccnc1,-57
3,O=C(Nc1ccccc1C(F)(F)F)N1CCN(C(c2ccccc2)c2ccccc2)CC1,15.5
4,O=C(N/N=C\c1cccnc1)C1c2ccccc2Oc2ccccc21,0.415
5,CCOC(=O)C(=O)N(Nc1ccccc1C)c1ccccc1C,-14.3
6,CCN(CC)C(=N)/C(C#N)=N/Nc1ccccc1,-15.7
7,COc1cccc(Cn2nnc(C(=O)Nc3cc(C)ccc3OC)c2N)c1,8.11
8,Cc1ccccc1OCCCCN1CCCCC1,12.6
9,CCN(CC)CCCN=Cc1c(O)n(-c2cccc(C)c2)c(=O)c2ccccc12,-42.8
10,COc1ccc(CSc2cccc3cccnc23)cc1[N+](=O)[O-],1.59
11,COc1ccc(C(C)=O)cc1CSc1nc2cc(C(=O)O)ccc2c(=O)n1Cc1ccccc1,12.7
12,Cc1nn(C(C)C)c(C)c1CN1CCCC(CCC(=O)NCc2ccccc2F)C1 (stereo not drawn),0.286
13,CC(NC(=O)CN1CCN(c2cccc(Cl)c2)CC1)c1ccccc1 (stereo not drawn),4.34
14,COc1cccc(/C=C2/Oc3ccccc3N(CC(=O)NCC3CCCO3)C2=O)c1 (stereo not drawn),14
15,COc1ccc(OC)c(N2CC(O)(c3ccccc3)[N+]3=C2SCCC3)c1.[Br-] (stereo not drawn),-72.6
16,O=C(COC(=O)c1cc(NS(=O)(=O)c2cccs2)ccc1O)Nc1ccc(F)c(F)c1F,4.87
17,CN(C(=O)c1ccccc1C(=O)OCC(=O)Nc1ccc(S(N)(=O)=O)cc1)c1ccccc1,-5.32
18,CCCCC1(C)NC(=S)N2N1C(=S)NC2(C)CCCC (stereo not drawn),15.1
19,COc1cccc(NC(=O)CC2(CC(=O)O)CCCC2)c1,-39.8
